The values below come from PMC4081100, “A DNA-binding-site landscape and regulatory network analysis for NAC transcription factors in Arabidopsis thaliana”.

Common to all, as to assay: universal protein binding microarray (PBM); transcription factors of Arabidopsis thaliana; high values mean tight binding
Test [1] concerns the target T1, GST-ANAC092(1-176) (Arabidopsis thaliana, UniProt Q9FKA0 1-176).
T1 sequence: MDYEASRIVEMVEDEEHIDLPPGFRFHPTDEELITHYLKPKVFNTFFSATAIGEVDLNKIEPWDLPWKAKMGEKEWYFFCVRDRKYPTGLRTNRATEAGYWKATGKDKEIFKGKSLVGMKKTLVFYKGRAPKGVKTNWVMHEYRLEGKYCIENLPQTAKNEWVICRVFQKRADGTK
The settings on record: protein: recombinant; tags: GST; chain copies: 2; dsDNA, one strand shown. In outline: (§1)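 Binding is expressed as the normalised enrichment score (E-score). Proteins carrying a GST tag, whether NAC-domain, full-length or DNA-binding-domain forms, were induced in cells, and zinc acetate was added for zinc-finger proteins. After purification on glutathione–Sepharose 4B and quantification by A280 or anti-GST western blot, each was applied in duplicate at 200 to 500 nM final to custom all-10-mer Agilent 4 × 180K arrays made double-stranded by primer extension. Gapped and ungapped 8-mers were scored.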

Test [2] has as its target GST-NTL6(1-168) (Arabidopsis thaliana, UniProt Q9SCK6 1-168). To be noted: protein: recombinant; tags: GST; chain copies: 2; dsDNA, one strand shown. In outline: as §1
Test [3] addresses T2, GST-ANAC019 NAC domain (Arabidopsis thaliana, UniProt Q9C932 14-162).
T2 sequence: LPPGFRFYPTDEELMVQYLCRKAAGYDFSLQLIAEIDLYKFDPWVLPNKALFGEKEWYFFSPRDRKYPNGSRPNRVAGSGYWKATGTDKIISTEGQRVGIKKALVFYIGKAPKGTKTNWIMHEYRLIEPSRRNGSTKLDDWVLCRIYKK
To be noted: protein: recombinant; tags: GST; chain copies: 2; dsDNA, one strand shown. In outline:
as §1

Test [4] has as its target T3, GST-ANAC055(1-171) (Arabidopsis thaliana, UniProt Q9LDY8 1-171).
T3 sequence: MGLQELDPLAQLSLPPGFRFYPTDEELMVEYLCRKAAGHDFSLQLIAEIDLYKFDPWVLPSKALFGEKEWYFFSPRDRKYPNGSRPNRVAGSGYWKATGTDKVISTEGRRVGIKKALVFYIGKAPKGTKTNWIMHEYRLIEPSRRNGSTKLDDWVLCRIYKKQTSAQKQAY
To be noted: protein: recombinant; tags: GST; chain copies: 2; dsDNA, one strand shown. The essentials: as §1

The target in test [5] is T4, GST-ATAF1 NAC domain (Arabidopsis thaliana, UniProt Q39013 7-158).
T4 sequence: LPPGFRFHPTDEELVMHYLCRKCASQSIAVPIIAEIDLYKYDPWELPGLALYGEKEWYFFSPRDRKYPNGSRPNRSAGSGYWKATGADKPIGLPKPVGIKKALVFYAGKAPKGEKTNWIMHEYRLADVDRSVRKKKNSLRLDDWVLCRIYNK
To be noted: protein: recombinant; tags: GST; chain copies: 2; dsDNA, one strand shown. In outline:
as §1

The target in test [6] is T5, GST-ANAC092(1-285) full length (Arabidopsis thaliana, UniProt Q9FKA0 1-285).
T5 sequence: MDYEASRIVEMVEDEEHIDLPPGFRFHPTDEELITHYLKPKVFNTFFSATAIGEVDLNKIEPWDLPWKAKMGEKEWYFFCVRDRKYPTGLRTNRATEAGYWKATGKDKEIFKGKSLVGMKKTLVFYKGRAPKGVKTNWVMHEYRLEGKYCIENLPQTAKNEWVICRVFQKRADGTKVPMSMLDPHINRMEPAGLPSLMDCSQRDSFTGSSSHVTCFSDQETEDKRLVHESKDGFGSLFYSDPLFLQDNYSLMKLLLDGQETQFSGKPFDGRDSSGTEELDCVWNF
To be noted: protein: recombinant; tags: GST; chain copies: 2; dsDNA, one strand shown. In outline:
as §1

The target of test [7] is T6, GST-NAP(1-166) (Arabidopsis thaliana, UniProt O49255 1-166).
T6 sequence: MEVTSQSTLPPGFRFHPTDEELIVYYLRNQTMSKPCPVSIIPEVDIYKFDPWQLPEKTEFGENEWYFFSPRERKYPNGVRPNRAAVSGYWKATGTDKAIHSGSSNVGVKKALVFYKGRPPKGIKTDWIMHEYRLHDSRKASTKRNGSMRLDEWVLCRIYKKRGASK
The settings on record: protein: recombinant; tags: GST; chain copies: 2; dsDNA, one strand shown. The essentials:
as §1

In test [8] the target is T7, GST-NST2(1-184) (Arabidopsis thaliana, UniProt Q9M274 1-184).
T7 sequence: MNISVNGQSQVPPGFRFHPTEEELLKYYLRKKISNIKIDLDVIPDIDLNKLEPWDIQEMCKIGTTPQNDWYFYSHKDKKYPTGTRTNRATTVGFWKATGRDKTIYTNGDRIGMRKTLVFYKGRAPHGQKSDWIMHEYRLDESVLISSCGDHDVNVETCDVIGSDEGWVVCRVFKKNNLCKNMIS
The settings on record: protein: recombinant; tags: GST; chain copies: 2; dsDNA, one strand shown. The essentials:
as §1

Test [9] concerns the target T8, GST-SND1(1-203) (Arabidopsis thaliana, UniProt Q9LPI7 1-203).
T8 sequence: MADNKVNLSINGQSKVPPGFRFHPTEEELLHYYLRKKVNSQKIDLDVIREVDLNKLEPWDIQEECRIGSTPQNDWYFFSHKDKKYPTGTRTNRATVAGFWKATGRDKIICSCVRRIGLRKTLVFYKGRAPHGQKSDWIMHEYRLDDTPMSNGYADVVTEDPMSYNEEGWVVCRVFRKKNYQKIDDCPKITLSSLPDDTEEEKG
The settings on record: protein: recombinant; tags: GST; chain copies: 2; dsDNA, one strand shown. The essentials: as §1

For test [10], the target named is T9, GST-VND3 NAC domain (Arabidopsis thaliana, UniProt Q9FH59 12-162).
T9 sequence: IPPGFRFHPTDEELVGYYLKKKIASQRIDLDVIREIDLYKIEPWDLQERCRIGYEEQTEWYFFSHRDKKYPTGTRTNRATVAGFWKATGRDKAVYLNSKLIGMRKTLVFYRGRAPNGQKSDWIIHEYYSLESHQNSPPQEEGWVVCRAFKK
To be noted: protein: recombinant; tags: GST; chain copies: 2; dsDNA, one strand shown. The essentials:
as §1

Test [11] addresses T10, GST-VND7 NAC domain (Arabidopsis thaliana, UniProt Q9C8W9 9-158).
T10 sequence: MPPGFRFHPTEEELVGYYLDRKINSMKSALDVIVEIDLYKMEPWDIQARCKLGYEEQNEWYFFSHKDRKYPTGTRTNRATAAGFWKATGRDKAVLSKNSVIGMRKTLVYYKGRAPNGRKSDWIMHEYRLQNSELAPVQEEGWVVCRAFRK
The settings on record: protein: recombinant; tags: GST; chain copies: 2; dsDNA, one strand shown. In outline: as §1

Test [12] addresses GST-WRKY1(266-371) (Arabidopsis thaliana, UniProt Q9SI37 266-371). To be noted: protein: recombinant; tags: GST; dsDNA, one strand shown. In outline: as §1
The target in test [13] is T11, GST-NTL8 NAC domain (Arabidopsis thaliana, UniProt Q9XIN7 14-156).
T11 sequence: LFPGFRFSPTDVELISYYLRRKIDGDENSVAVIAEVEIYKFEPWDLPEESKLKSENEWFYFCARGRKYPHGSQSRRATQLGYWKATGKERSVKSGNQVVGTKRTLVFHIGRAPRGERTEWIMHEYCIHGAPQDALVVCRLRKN
The settings on record: protein: recombinant; tags: GST; chain copies: 2; dsDNA, one strand shown. In outline:
as §1

GST-WRKY1(266-371), sequence (Q9SI37 266-371): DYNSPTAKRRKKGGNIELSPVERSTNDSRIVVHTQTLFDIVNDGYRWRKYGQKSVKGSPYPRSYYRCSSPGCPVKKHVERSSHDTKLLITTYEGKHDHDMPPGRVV
GST-NTL6(1-168), sequence (Q9SCK6 1-168): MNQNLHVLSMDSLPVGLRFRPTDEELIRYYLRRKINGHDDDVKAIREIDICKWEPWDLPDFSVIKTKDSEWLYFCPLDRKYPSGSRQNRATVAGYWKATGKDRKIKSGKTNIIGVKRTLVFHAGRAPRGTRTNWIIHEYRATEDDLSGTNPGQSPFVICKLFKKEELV

Turning to AACGTAGA, the binding signal in test [1] amounted to 0.21 E-score; in [2] it was 0.145 E-score; in [3], 0.0983 E-score; in test [4], 0.226 E-score; in test [5], 0.163 E-score; in test [6], 0.329 E-score. For the same sequence, the binding signal in test [7] came to 0.0935 E-score; in test [8], 0.34 E-score; in test [9], 0.408 E-score; in test [10], 0.206 E-score; in [11], 0.184 E-score; in test [12] it was 0.317 E-score.

Turning to AGTCAACA, the binding signal in [1] turned out to be 0.161 E-score; in [2], 0.0859 E-score; in [3] it was 0.125 E-score; in test [4] it was 0.0844 E-score; in [5], 0.152 E-score; in test [6], 0.0634 E-score. In addition, the binding signal amounted to 0.0624 E-score in test [8]; 0.0937 E-score in test [13]; 0.19 E-score in test [9]; 0.13 E-score in [10]; 0.0805 E-score in [11]; 0.488 E-score in test [12].

For the sequence ATTACTTC, the binding signal in test [1] turned out to be 0.31 E-score; in test [2], 0.415 E-score; in test [3] it was 0.168 E-score; in test [4], 0.223 E-score; in test [5], 0.176 E-score; in [6], 0.34 E-score. In addition, the binding signal was 0.267 E-score in test [8]; 0.406 E-score in [13]; 0.347 E-score in test [9]; 0.208 E-score in test [10]; 0.14 E-score in [11]; 0.097 E-score in test [12].

For CACGTCAA, the binding signal was 0.444 E-score in test [1]; 0.38 E-score in test [3]; 0.324 E-score in test [4]; 0.248 E-score in test [5]; 0.448 E-score in test [6]; 0.299 E-score in [7]. Also, the binding signal in [8] was found to be 0.252 E-score; in test [9] it was 0.313 E-score; in test [10], 0.332 E-score; in test [11] it was 0.278 E-score; in test [12] it was 0.403 E-score.

For AAGTAAGT, the binding signal in test [1] turned out to be 0.249 E-score; in test [2], 0.412 E-score; in [3] it was 0.189 E-score; in test [4] it was 0.164 E-score; in test [5], 0.199 E-score; in test [6] it was 0.259 E-score. For the same sequence, the binding signal in [7] was determined as 0.135 E-score; in [8], 0.181 E-score; in [13], 0.267 E-score; in [9], 0.282 E-score; in [10] it was 0.217 E-score; in test [11] it was 0.135 E-score. In test [12], the binding signal turned out to be 0.2 E-score.

Turning to GACGCAAC, the binding signal came to 0.438 E-score in test [1]; 0.294 E-score in test [3]; 0.293 E-score in test [4]; 0.282 E-score in test [5]; 0.457 E-score in [6]; 0.37 E-score in test [7]. The binding signal is 0.295 E-score in test [8]; 0.325 E-score in test [9]; 0.295 E-score in test [10]; 0.259 E-score in [11]; 0.0608 E-score in test [12].

Take GTCGCGTA: the binding signal in test [1] came out at 0.307 E-score; in test [2], 0.0763 E-score; in [5], 0.195 E-score; in test [6], 0.414 E-score; in [7] it was 0.171 E-score; in [8] it was 0.109 E-score. For the same sequence, the binding signal was 0.422 E-score in test [9], 0.102 E-score in test [10], 0.233 E-score in [11] and 0.145 E-score in [12].
